In the library only some 2.8% were active in any assay of this set; here they are far more common.
DRD3 antagonist = D3 dopamine receptor (human) antagonism | max response, negative = inhibition, % | AID 652054 | 360,000 tested, 2.5% active | P35462 | D3R cells, DiscoveRx beta-arrestin luminescence, antagonist mode; active compounds read low; in the data active means max response below about -50%; inconclusive means no clear call, values can overlap the other calls; further: on the % scale 0 is the no-effect control and ±100 the full control effect
Target sequence (P35462 whole entry, looked up): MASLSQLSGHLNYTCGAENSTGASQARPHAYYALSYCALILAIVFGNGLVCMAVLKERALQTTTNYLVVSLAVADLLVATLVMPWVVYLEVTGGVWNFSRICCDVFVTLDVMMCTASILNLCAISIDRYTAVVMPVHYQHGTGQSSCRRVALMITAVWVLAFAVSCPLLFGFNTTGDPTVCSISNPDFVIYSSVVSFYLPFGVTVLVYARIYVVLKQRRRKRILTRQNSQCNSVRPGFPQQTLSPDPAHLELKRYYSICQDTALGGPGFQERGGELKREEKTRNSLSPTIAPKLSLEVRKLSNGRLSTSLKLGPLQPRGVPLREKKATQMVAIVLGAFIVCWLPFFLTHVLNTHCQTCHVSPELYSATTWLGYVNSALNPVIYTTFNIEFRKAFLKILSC
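Cells plated overnight at 1500 cells/well, then exposed to library compounds with dopamine controls for 90 minutes at 37 degrees C. DiscoveRx reagent added for 30–60 minutes at room temperature; luminescence read, quantitative HTS format.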
PI4K2A block = inhibitors of human PI4K2A. activity change, negative = inhibition, % at 76.9 µM. purified PI4K2A, ADP-Glo luminescence, 1 h; active compounds read low. Q9BTU6. 420,000 tested, 0.13% active; in the data active means activity change below about -50%; inconclusive means mostly about -30% to -49%;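 further: -100% = wells without enzyme as full effect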
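In this quantitative HTS, ADP production by PI4K2A was quantified luminescently after 1 h at ambient temperature; 100 microM adenosine served as plate-quality control.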
DRD3 agonist = activates the human D3 dopamine receptor | P35462 | D3R DiscoveRx beta-arrestin cells, luminescence, 90 min | max activation, % | 410,000 tested, 0.58% active | AID 652048; in the data active means max activation above about 30%; further: 0% is about no effect
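Cells at 1500/well, incubated overnight, then treated with pinned compounds (dopamine as control) for 90 min at 37 degrees C. DiscoveRx reagent added for 30 - 60 minutes at room temperature; luminescence read.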
RGS4 inhibitor = blocks human RGS4-accelerated GTP hydrolysis. P49798. Transcreener GDP fluorescence polarization, RGS4-accelerated GTP hydrolysis. Potency, µM (doses to about 114 µM), for the others: top-dose activity change, negative = inhibition, actives largely listed as inhibitors. 390,000 tested, 0.039% active. AID 504845; active means well fitted inhibition curve with a large enough effect; inconclusive means small, poorly fitted or top-dose-only effect; inactive means no such curve, though single readings can be large or run the other way; further: potency means the concentration at half of the fitted maximal effect; on the % scale 0 is the no-effect control and ±100 the full control effect; nearly all actives have a fitted effect of over 75% in size
Target sequence (P49798 whole entry, looked up): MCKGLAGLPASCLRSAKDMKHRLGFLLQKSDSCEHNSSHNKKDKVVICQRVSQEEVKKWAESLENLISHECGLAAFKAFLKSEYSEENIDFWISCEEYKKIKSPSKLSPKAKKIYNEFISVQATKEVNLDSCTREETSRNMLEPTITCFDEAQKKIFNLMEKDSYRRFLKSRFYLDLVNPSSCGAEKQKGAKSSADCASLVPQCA
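MLSMR compounds (23 nl, pin-transferred) preincubated 10 min at room temperature with a 500nM (2x) first reagent, then RGS4 at 900nM (2x) plus Transcreener GDP mix added; fluorescence polarization (620/688 nm) read before and after 90 min at 30 °C.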
pAkt inh = Akt phosphorylation inhibition. Neuro2A IGF-stimulated pAkt S473 HTRF, 20 min; active compounds read low. activity change, % for hits at 50 µM. AID 651550. 360,000 tested, 0.32% active; in the data active means activity change below about -80%; inconclusive means mostly about -51% to -80%; further: on the % scale 0 is the no-effect control and ±100 the full control effect
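Neuro2A cells (4,500/well, DMEM with 0.5% FBS) were treated with compound at a single 50 µM final concentration, stimulated with 6 nM IGF for 20 min at 37 °C, and lysed. Phospho-Akt Ser473 was read by HTRF as 665/615 ratio ×10^4.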
LDHA inh = LDHA (human) enzyme inhibition; purified LDHA, NADH/diaphorase-resazurin fluorescence; active compounds read low; 480,000 tested, 0.15% active; AID 1347041; activity change, % (values are at about 110 or 230 µM); in the data active means activity change below about -30%; inconclusive means mostly about -25% to -30%;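 further: plate controls were DMSO wells for no effect and wells without enzyme for full effect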
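Resorufin fluorescence (ex540/em590), read at 0 and 20 min after diaphorase/resazurin addition, reports the NADH left after a 5 min room-temperature reaction of 2 nM human LDH5 with 0.06 mM NADH and 0.2 mM pyruvate.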
Numbers without * were called inactive; ! = not confirmed by another sample; [ ] = dose if it differs, or a comment.

`CCN(CC)C(=O)CSc1nc2ccsc2c(=O)n1-c1cc(F)cc(F)c1` gave LDHA inh 5.2.
For CCCC(C)NC(=O)COC(=O)CCS(=O)(=O)c1ccc(C)cc1 (centres undefined) the results were LDHA inh -30.8*.
`CC(C)(C)c1ccc(OCCCCCCN2CCNCC2)cc1` gave DRD3 antagonist -13.7, PI4K2A block -3.3, DRD3 agonist -12.7, RGS4 inhibitor -0.8%, pAkt inh inactive and LDHA inh -8.7.
Screening COc1ccc(C(C)(C)C)cc1NC(=O)c1ccc2c(c1)NC(=O)CS2 returned LDHA inh 11.0.
N#Cc1nc(-c2ccco2)oc1N1CCN(CC(=O)N(c2ccccc2)C2CCS(=O)(=O)C2)CC1 (centres undefined) was read as LDHA inh 0.0.
CCc1ccccc1OCCCCN1CCCC1 was read as DRD3 antagonist inconclusive, PI4K2A block 12.6, DRD3 agonist -0.5, RGS4 inhibitor -16.4%, pAkt inh inactive and LDHA inh -21.7.
Cc1ccccc1CN1CC2=C(CCN(Cc3ccccc3)C2=O)N2CCN=C12 was read as DRD3 antagonist -80.9*, PI4K2A block -3.0, DRD3 agonist -12.1, pAkt inh inactive and LDHA inh 1.1.
Screening CCOc1cc(/C=C/C(=O)c2ccccc2Cl)cc(Cl)c1O returned LDHA inh 7.2.
Cc1nn(-c2ccccc2)c2sc(C(=O)NCCc3ccccc3)cc12 was read as PI4K2A block -7.3.
For COCCNC(=O)C1(C)CCCN(Cc2csc3ccccc23)C1 (centres undefined) the results were DRD3 antagonist inconclusive, PI4K2A block -2.4, DRD3 agonist -10.1, pAkt inh inactive and LDHA inh -2.0.
For CCOCCCNC(=S)NC1CC2CCC(C1)N2Cc1ccccc1 (centres undefined) the results were DRD3 antagonist -62.2*, PI4K2A block -1.5, DRD3 agonist -12.6, RGS4 inhibitor -7.1%, pAkt inh inactive and LDHA inh -7.0.
O=C(c1ccccc1)c1ccc(OCC(O)CN2CCN(S(=O)(=O)N3CCCCC3)CC2)cc1 (centres undefined) was read as DRD3 antagonist 24.0, PI4K2A block -1.4, DRD3 agonist 1.2, RGS4 inhibitor -13.1% and LDHA inh -2.5.
Screening COc1cccc(C(=O)N2CCN(Cc3cc(Br)ccc3OC)CC2)c1 returned DRD3 antagonist -83.6*, PI4K2A block 3.2, DRD3 agonist -1.2, RGS4 inhibitor inconclusive, pAkt inh inactive and LDHA inh -19.7.
For Cc1cc2oc(=O)cc(CN3CCCCC3)c2cc1C(C)C the results were DRD3 antagonist -78.0*, PI4K2A block 8.6, DRD3 agonist 0.4, RGS4 inhibitor 8.9%, pAkt inh inactive and LDHA inh 2.5.
`COc1ccc(CN2CCN(Cc3ccc(C(F)(F)F)cc3)CC2)c(OC)c1` gave DRD3 antagonist -15.2, PI4K2A block -2.6, DRD3 agonist -22.7, RGS4 inhibitor -14.1%, pAkt inh inactive and LDHA inh -21.5.
`CCc1nc(SCC(=O)N2CCc3ccccc32)c2oc3ccccc3c2n1` gave DRD3 antagonist 8.8, PI4K2A block 5.4, DRD3 agonist -3.6, RGS4 inhibitor -10.7%, pAkt inh inactive and LDHA inh -2.0.
COc1ccc(NC(=O)C(=O)NCCN2CCN(C(=O)c3ccc(C)cc3)CC2)cc1 was read as DRD3 antagonist -69.9*, PI4K2A block -2.2, DRD3 agonist -16.7, RGS4 inhibitor 9.6%, pAkt inh inactive and LDHA inh -1.2.
COc1ccccc1NC(=O)c1ccc(-n2cncn2)nc1 was read as DRD3 antagonist 6.3, PI4K2A block 4.3, DRD3 agonist 30.7*, RGS4 inhibitor 7.3%, pAkt inh inactive and LDHA inh -3.9.
For O=C(CSc1nnc(CNc2ccc(Cl)cc2)n1Cc1ccccc1)NCc1ccco1 the results were DRD3 antagonist inconclusive, PI4K2A block 6.7, DRD3 agonist -0.5, RGS4 inhibitor -8.8%, pAkt inh -108.6%* and LDHA inh 5.3.
CCOc1ccc(/C(O)=C2\C(=O)C(=O)N(CCN(C)C)C2c2cccc(OC)c2OC)cc1Cl (centres undefined) was read as DRD3 antagonist -56.3*, PI4K2A block 4.3, DRD3 agonist -1.1, RGS4 inhibitor -26.9%, pAkt inh inactive and LDHA inh -5.0.
Screening O=C(CN1CCN(Cc2ccccc2)CC1)Nc1cccc(C(F)(F)F)c1 returned DRD3 antagonist -13.6, PI4K2A block -2.0, DRD3 agonist -27.5, RGS4 inhibitor 36.7%, pAkt inh inactive and LDHA inh 1.1.
Screening Oc1ccc2ccccc2c1SSc1c(O)ccc2ccccc12 returned PI4K2A block -11.3 and RGS4 inhibitor 1.68µM*.
Screening CCCNC(=S)NC1CC2CCC(C1)N2Cc1ccccc1 (centres undefined) returned DRD3 antagonist -147.1*, PI4K2A block 4.4, DRD3 agonist -24.7, RGS4 inhibitor 16.7% and LDHA inh -4.9.
For COc1cc2c(cc1OC)C(=Cc1ccc(N(C)C)cc1)C=C2 the results were DRD3 antagonist 14.3, PI4K2A block -1.2, DRD3 agonist 33.3*, RGS4 inhibitor -13.5%, pAkt inh inactive and LDHA inh -0.2.
Screening Cc1ccccc1CN1CCN(Cn2nc(C)c3ccccc3c2=O)CC1 returned LDHA inh -1.7.
Cc1ccc(S(=O)(=O)N2CCN(C(=O)CN3CCCSc4ccccc43)CC2)cc1 was read as DRD3 antagonist -55.0*, PI4K2A block -1.5, DRD3 agonist -11.5, RGS4 inhibitor 5.7%, pAkt inh inactive and LDHA inh -5.7.
For O=S(=O)(c1ccc(Cl)cc1)N1CCC(N2CCCCCC2)CC1 the results were DRD3 antagonist -66.8*, PI4K2A block 7.6, DRD3 agonist -0.2, RGS4 inhibitor 11.5%, pAkt inh -118.6%* and LDHA inh -22.8.
For CC1(C)CC(=O)C2=C(C1)OC(N)=C(C#N)C2c1cccc(OC(=O)c2ccco2)c1 (centres undefined) the results were DRD3 antagonist -90.4*, PI4K2A block 6.1, DRD3 agonist -1.1, RGS4 inhibitor 22.3%, pAkt inh inactive and LDHA inh -16.1.
O=C(Cc1csc(-c2ccsc2)n1)Nc1ccnn1Cc1c(Cl)cccc1Cl was read as LDHA inh 0.4.

High-throughput results from PubChem.
